# In PubChem BioAssay AID2069 (Sanford-Burnham Center for Chemical Genomics, 2009):
# In all, about 1,200 compounds went through this assay and about 210 (18%) were called active. Not all results are given here. Unmarked numbers belong to inactive results. Cut-off read from the data, not from the text of the source: active = inhibition above about 30%; inactive = the rest.
# Assay: fluorescence readout artefact check – biochemical, HTRF, uHTS, artefact control for SUMOylation inhibitor project, confirmation (AID 2069)
# Conditions: HTRF interference counterscreen, at 35 µM, hits give high values
row,SMILES,inhibition
1,Cc1ncc(CO)c(/C=N/NC(=O)c2cc(O)c(O)c(O)c2)c1O,0.4%
2,COc1cc2c(C#N)c(N3CCN(C)CC3)nc(N)c2c(N)n1,43.2% (active)
3,O=[N+]([O-])c1cc2c(cc1/C=N/n1c(-c3ccccn3)n[nH]c1=S)OCO2,0.15%
4,Cc1ccc(S(=O)(=O)C(C#N)c2nc3ccccc3nc2N2CC(C)OC(C)C2)cc1C (stereo not drawn),4.8%
5,O=C1Nc2ccc(C(F)(F)F)cc2N2CCCC12 (stereo not drawn),5.75%
6,O=C(N/N=C/c1ccc(-c2ccc(S(=O)(=O)Nc3ncccn3)cc2)o1)c1cc2ccccc2cc1O,28.5%
7,CCCCN1Cc2c(nc3cc(-c4ccco4)[nH]n3c2=O)C1=O,31.7% (active)
8,Cc1ccc(S(=O)(=O)c2cc3c(=O)n4ccccc4nc3n(Cc3ccco3)c2=N)cc1C,9.75%
9,CCOc1cc(/C=C2\C(=O)N(c3ccc(C(N)=O)cc3)N=C2C)ccc1OC(=O)c1cccs1,-9.6%
10,CCN(CC)S(=O)(=O)c1ccc(O)c(NC(=O)c2cc(-c3cc(OC)c(OC)c(OC)c3)nc3ccccc23)c1,16.9%
11,CCC(C)(C)C1CCc2c(sc(NC(=O)c3ccccc3C(=O)O)c2C#N)C1 (stereo not drawn),7.6%
12,N#Cc1c(N)n(-c2cccc(C(=O)O)c2)c2nc3ccccc3nc12,33.5% (active)
13,COc1cc2c(C#N)c(N3CCCC3)nc(N)c2c(N)n1,27.4%
14,CSc1ccc(-c2cc(=O)c3ccccc3o2)cc1,60.2% (active)
15,CCN1C(=O)c2cccc3c(N)ccc1c23,-24.4%
16,CN(C)c1cccc2cccc(N(C)C)c12,13.3%
17,O=C1C=C(O)c2c(O)cccc2C1=O,-24.9%
18,O=C(O)c1cccc([N+](=O)[O-])c1C(=O)Nc1cccc2ccccc12,-3.8%
19,COc1ccc2nc3ccccc3nc2c1N,-67.2%
20,COc1ccc2oc(=O)c(C(=O)NCc3ccco3)cc2c1,48.4% (active)
21,Cc1ccc(C(=O)Nc2sc3c(c2C(=O)NCc2ccco2)CCCC3)cc1,29.9%
22,Cc1cc(C)cc(NC(=S)Nc2cccc3cnccc23)c1,-5.7%
23,CCN(CC)CCOC(=O)c1ccc(N/C=C(/C#N)c2nc(-c3ccc(OC)c(OC)c3)cs2)cc1,6.75%
24,S=C(Nc1ccc2nsnc2c1)NC1CCCCC1,10.2%

row,SMILES,inhibition
1,CC1=C(C#N)C(=O)NC(=O)/C1=C\c1ccc(-c2cc(C)c(C)cc2[N+](=O)[O-])o1,9.4%
2,Nc1ccccc1NC1=CC(=O)CC(c2ccco2)C1 (stereo not drawn),16.8%
3,O=C(CC1CS(=O)(=O)CC1CC(=O)Oc1ccccc1F)Oc1ccccc1F (stereo not drawn),5.6%
4,O=C(NNC(=O)c1sc2ccccc2c1Cl)Nc1ccc(Cl)cc1,-5%
5,CCOC(=O)c1c(-c2ccccc2)oc2ccc(OC(C)C(=O)O)cc12 (stereo not drawn),58.6% (active)
6,COc1ccc(NC(=S)Nc2ccc3nccnc3c2)cc1,8.85%
7,Cc1ccc(NC2=CC(=O)C(=O)c3ccccc32)cc1,-12.4%
8,O=C(Nc1ccccc1)Nc1ccno1,47.1% (active)
9,O=C(O)CCCN1C(=O)/C(=C/C=C/c2ccco2)SC1=S,11.7%
10,Cc1c(CC(=O)O)c(=O)oc2c(C)c(OCc3ccc(F)cc3Cl)ccc12,-7.8%
11,CN(C)c1cc(N/N=C\c2ccccc2)nc(N(C)C)n1,22.4%
12,Nc1c(C(=O)NCc2ccco2)c2nc3ccccc3nc2n1CCc1ccccc1,11%
13,Cn1c(=O)n(C)c2cc(S(=O)(=O)NCCO)ccc21,-3.1%
14,COC1=C(Nc2ccccc2OC)C(=O)c2ccccc2C1=O,-37.9%
15,S=C(Nc1ccc2nsnc2c1)N1CCCCC1,16.2%
16,CCOC(=O)CCc1c(C)c(C#N)c2[nH]c3ccccc3n2c1=O,2.5%
17,CC(C)c1ccc(NC(=S)Nc2cccc3ccccc23)cc1,-7.9%
18,CCc1ccc(/C=C2/SC(=S)N(CCC(=O)Nc3ccc(C(=O)O)cc3)C2=O)cc1,8.2%
19,COc1ccc(-c2nc(SCC(=O)Nc3cc(C)on3)n[nH]2)cc1,22.4%
20,N#Cc1sc2nc(-c3ccccc3)cc(-c3ccco3)c2c1N,26.3%
21,CCOC(=O)C1=C(C)NC(=O)CC1c1cc2c(cc1[N+](=O)[O-])OCO2 (stereo not drawn),-4.35%
22,COc1ccc2c(C)c(C(=O)NCC(C)O)oc2c1OC (stereo not drawn),38% (active)
23,CCOC(=O)Cn1c2ccc(OC)cc2c2nc3ccccc3nc21,53.6% (active)
24,O=C(COC(=O)c1cc(-c2cccs2)nc2ccccc12)NCc1ccco1,16.3%

row,SMILES,inhibition
1,COc1ccc(NC(=O)CN2C(=O)S/C(=C/c3cccn3-c3ccc(C(=O)O)cc3)C2=O)cc1,8%
2,CNc1nnc(-c2cc3ccccc3oc2=O)s1,23.1%
3,N#CC1=C(N)Oc2n[nH]c(-c3cccs3)c2C1c1ccoc1 (stereo not drawn),-10.8%
4,Cc1oc2c(c(C)cc3oc(=O)c(CC(=O)N[C@@H](C)C(=O)O)c(C)c32)c1C,53.8% (active)
5,CC1CCN(Cc2cc(=O)oc3cc(O)c(Cl)cc23)CC1,50.5% (active)
6,Fc1ccc(NC(=S)Nc2cccc3ccccc23)cc1F,-11.7%
7,Cc1nc2ccc(NC(=O)NCc3ccco3)cc2s1,31.5% (active)
8,Cc1ccc(C)c(S(=O)(=O)C(C#N)c2nc3ccccc3nc2N2CCCC2)c1 (stereo not drawn),1.8%
9,COc1ccc2c(c1)CC/C(=C\C=C\c1ccccc1)C2=O,6.1%
10,Cc1nc2ccccc2c(=O)n1/N=C/c1ccc(O)c(O)c1O,7.15%
11,O=C(CNc1cccc2ccccc12)N/N=C/c1ccc([N+](=O)[O-])cc1,-4%
12,O=[N+]([O-])c1ccc(C=Nc2cccc3ccccc23)s1,5.6%
13,O=C(O)/C=C/C(=O)Nc1ccc2c(c1)NC(=O)CO2,-0.95%
14,CCCCn1c(=O)[nH]c(=O)c2c1nc(-c1ccc(-c3ccc(F)cc3)o1)n2C,21.7%
15,NC1=NC(=O)/C(=C\c2ccco2)S1,16.6%
16,COc1cc(Br)c(C(=O)c2nccc3cc(OC)c(OC)cc23)cc1OC,3.15%
17,O=C(Cc1ccccc1)Nc1nnc(-c2ccco2)s1,13.9%
18,Cc1ccc(N/N=C2\CC(=O)c3ccccc32)cc1Cl,-12%
19,CCOC(=O)c1c(NC(=O)c2ccco2)n(C2CCCCC2)c2nc3ccccc3nc12,21.2%
20,Cc1cccc(/C=N/NC(=O)C(C)Nc2cccc3ccccc23)n1 (stereo not drawn),1.6%
21,Cc1sc2nc3ccc(NCc4ccco4)nn3c(=O)c2c1C,44.4% (active)
22,Cn1c(CNc2ccc(O)cc2)nc2ccccc21,-19.7%
23,Cc1c(Br)c(O)c(Br)c2sc(=O)oc12,-25.6%
24,S=c1[nH]nc(-c2cc(-c3ccco3)[nH]n2)n1-c1ccccc1Cl,0.75%

row,SMILES,inhibition
1,Cc1cc[n+](-c2[nH]c(=O)sc2/C=N/N=C(\[O-])c2ccncc2)cc1,-1.55%
2,Cc1ccc(NC(=O)Nc2ccno2)cc1,48.2% (active)
3,CN1C(=O)c2cccc3c(S(=O)(=O)NCc4ccco4)ccc1c23,11.9%
4,Cc1ccc(N2CSC3=C(C#N)C(c4cccs4)CC(=O)N3C2)cc1 (stereo not drawn),-28.4%
5,O=C1C2C3C=CC(C4CC34)C2C(=O)N1CCc1ccccc1 (stereo not drawn),8.65%
6,COc1ccccc1/C=N/NC(=O)c1ccc(CN2C(=O)c3cccc4cccc2c34)cc1,48.2% (active)
7,Nc1ccc(N2CCN(CCCCN3C(=O)C4CCCN4C3=O)CC2)cc1 (stereo not drawn),-7%
8,COc1ccc2oc(=O)c(/C(C)=N/NC(=O)c3ccncc3)cc2c1,18.8%
9,COc1ccc(S(=O)(=O)N(C)c2ccc(C(=O)NCc3ccccn3)cc2)cc1,-4.1%
10,C=CCn1c(NS(=O)(=O)c2ccccc2)c(S(=O)(=O)c2ccc(C)cc2)c2nc3ccccc3nc21,23.6%
11,O=C(CCc1ccccc1)NNc1cc(N2CCCCC2)nc(N2CCCCC2)n1,14.2%
12,CC(C)=CCC1=C(OCC(=O)O)C(=O)c2ccccc2C1=O,-6.2%
13,O=C1c2ccccc2C(=O)C12OC2c1ccc(Cl)cc1 (stereo not drawn),4.4%
14,COc1ccc(-c2csc(CCN3N=C(C)CC3=O)n2)cc1,-4.6%
15,COc1cccc(OC)c1C(=O)N1CCNCC1,-12.3%
16,Cc1ccccc1NC(=O)c1ccc(N/N=C/c2ccccc2O)c([N+](=O)[O-])c1,24.7%
17,COCCN=c1scc(-c2ccco2)n1/N=C/c1ccc(O)c(O)c1O,-18.7%
18,O=C(Nc1ccc(N2C(=O)C3C4C=CC(C4)C3C2=O)cc1)Nc1cccnc1 (stereo not drawn),16.1%
19,N#Cc1c(N)n(CCNC(=O)c2ccccc2)c2nc3ccccc3nc12,19.1%
20,Cc1ccccc1N=Cc1cccc(O)c1O,-6.55%
21,COc1cc(OC)c2c(O)c3c(c(-c4c5c(c(O)c6c(OC)cc(OC)cc46)CO[C@@H](C)[C@H]5O)c2c1)[C@H](O)[C@H](C)OC3,11%
